Compounds with a hit are over-represented: about 2.7% of the library has one in this group of screens.
HEK293 tox: cytotoxicity counter-screen for GLP-1 receptor inverse agonists; 410,000 tested, 0.13% active; HEK293 cAMP-luciferase reporter cells, luminescence, 24 h; Potency, µM (titrated, usually from 38.3 µM), inactives show at the highest dose activity change, negative = inhibition, most hits filed as inhibitors;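 note: loss of luciferase light is scored as toxicity; % is set by controls: 0 for no effect and ±100 for the full control effect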
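1536-well qHTS counterscreen of the MLSMR; 200 cells/uL, 12 h pre-incubation, 23 nL cpd, 24 h at 37 deg C 5% CO2, luciferase detection reagent, 12 min RT, luminescence. Inhibition = undesired.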
GLP-1R inv ag: GLP-1 receptor (human) inverse agonism; HEK293 GLP-1R CRE-luciferase, luminescence, 24 h; GLP-1R form is constitutively active; Potency, µM (doses to about 38.3 µM), for the others: at the highest dose activity change, negative = inhibition, most hits filed as inhibitors; 410,000 tested, 1.6% active; note: % is set by controls: 0 for no effect and ±100 for the full control effect; nearly all actives have a fitted effect of over 55% in size
Target sequence (P43220 whole entry, looked up): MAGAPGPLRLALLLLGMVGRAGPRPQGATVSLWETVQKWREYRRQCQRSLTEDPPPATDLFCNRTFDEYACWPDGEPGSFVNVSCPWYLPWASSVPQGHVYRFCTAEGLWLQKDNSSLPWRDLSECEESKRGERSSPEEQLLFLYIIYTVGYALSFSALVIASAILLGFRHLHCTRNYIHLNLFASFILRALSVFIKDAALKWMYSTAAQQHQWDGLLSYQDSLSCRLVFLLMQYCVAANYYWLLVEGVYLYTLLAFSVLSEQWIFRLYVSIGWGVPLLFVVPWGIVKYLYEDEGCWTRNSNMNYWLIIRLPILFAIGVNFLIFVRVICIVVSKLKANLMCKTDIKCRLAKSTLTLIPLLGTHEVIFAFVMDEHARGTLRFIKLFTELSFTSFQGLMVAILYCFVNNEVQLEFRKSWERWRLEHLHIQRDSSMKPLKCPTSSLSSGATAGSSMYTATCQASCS
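Readout was luciferase luminescence, measured 12 min after detection reagent at room temperature. Beforehand, GLP-1R reporter HEK293 cells had sat 12 h, then received compounds for 24 hr at 37 deg C.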
a7 integrin act: activators of alpha7 integrin expression for muscular dystrophy; alpha7betagal myoblasts, beta-gal FDG fluorescence, 48 h; Potency, µM (top dose mostly 38.3 µM), inactives show top-dose activation, most hits filed as activators; 350,000 tested, 0.064% active; AID 624291;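 note: 100% = response of the positive control SU9516; nearly all actives have a fitted effect of over 60% in size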
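Alpha7betagal+/- myoblasts (passage 13) were plated 16-24 hr, then exposed to compounds (1:260 dilution of DMSO stock) for 48 hours at 37C. After MPER lysis, β-galactosidase reporter activity was read as FDG fluorescence (ex 480/em 540) after 30 minutes.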
BRCA1 expr up: activators of BRCA1 expression; 380,000 tested, 1.1% active; Potency, µM (titrated, usually from 46.1 µM), for inactives: at the highest dose activation, most hits filed as activators; AID 624202; MCF7-BRCA1-FFLuc reporter, luminescence, 48 h; response scale: scaled: vehicle 0%, 10 µM genistein 100%; note: nearly all actives have a fitted effect of over 80% in size
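MCF7-BRCA1-FFLuc cells, 2000/well in phenol-red-free MEM, attached 2 h then treated 48 h at 37 C. Luciferase luminescence read 15 min after reagent; normalized to genistein maximum activation (10microM) and DMSO, concentration-response fitted.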
GLP1R ag: GLP-1 receptor (human) agonism | Potency, µM (titrated, usually from 45.6 µM), for the others: at the top dose activation, actives largely listed as activators | HEK293 GLP-1R CRE-luciferase, luminescence, 4-6 h; cells express a hypersensitive GLP-1R form | 380,000 tested, 0.007% active | P43220; note: % of control where 0% means no effect
The depositor's hits bear a star. Calls come from the whole dose curve; as a rule, active = well fitted curve in the direction sought with a large enough effect; inconclusive = small, poorly fitted or top-dose-only effect, or another doubt; inactive = no such curve, though single readings can be large; an effect the other way counts as inactive or inconclusive. Potency is the fitted concentration of half-maximal effect.

N#Cc1cc2c(nc1SCC1COc3ccccc3O1)CCC2 (configuration not stated) was read as HEK293 tox 9%, GLP-1R inv ag inconclusive, a7 integrin act -25%, BRCA1 expr up 8.9µM* and GLP1R ag 17%.
For Cc1cccc(C(=O)NC2CCCCCCC2)c1 the results were HEK293 tox 1%, GLP-1R inv ag inconclusive, a7 integrin act inconclusive, BRCA1 expr up inconclusive and GLP1R ag 12%.
Screening COc1ccc(/C=C/c2ccncc2)cc1 returned HEK293 tox -6%, GLP-1R inv ag 41%, a7 integrin act -7%, BRCA1 expr up 10µM* and GLP1R ag 11%.
O=C(c1ccc(S(=O)(=O)Cc2cc(F)ccc2F)c([N+](=O)[O-])c1)N1CCCC1 was read as HEK293 tox inconclusive, GLP-1R inv ag 8.9µM*, a7 integrin act -23%, BRCA1 expr up -26% and GLP1R ag -4%.
For CCCCCC(=O)Nc1ccccc1N1CCOCC1 the results were HEK293 tox -7%, GLP-1R inv ag 7%, a7 integrin act -13%, BRCA1 expr up -3% and GLP1R ag 0%.
Screening O=C(NN=C1c2ccccc2-c2ccccc21)c1ccccc1 returned HEK293 tox inconclusive, GLP-1R inv ag inconclusive, a7 integrin act 17%, BRCA1 expr up 6% and GLP1R ag 8%.
Screening CCOc1cc(C)c(S(=O)(=O)Nc2ccc(Cl)cn2)cc1C returned HEK293 tox 20%, GLP-1R inv ag 0%, a7 integrin act 38%, BRCA1 expr up 11% and GLP1R ag 0%.
Screening CCN(CCCNC(=O)c1cc2cc3cc(C)ccc3nc2s1)c1cccc(C)c1 returned HEK293 tox -16% and GLP-1R inv ag inconclusive.
CC(C)C(=O)NNc1nc2ccccc2s1 was read as HEK293 tox -1%, GLP-1R inv ag 10%, a7 integrin act -5%, BRCA1 expr up 8.9µM* and GLP1R ag 0%.
Screening CCN1C(=O)[C@H]2[C@@H](c3ccc(-c4ccc(F)cc4)cc3)N3CCCC[C@@]3(C(=O)OC)[C@H]2C1=O returned HEK293 tox 8%, GLP-1R inv ag 5.6µM*, a7 integrin act -31%, BRCA1 expr up -28% and GLP1R ag -6%.
For CC1C/C(=C/c2cccn2C)C(=O)/C(=C/c2cccn2C)C1 (configuration not stated) the results were HEK293 tox 93%, GLP-1R inv ag 13µM*, a7 integrin act -32%, BRCA1 expr up -87% and GLP1R ag 5%.
Screening Cc1cc(C)c(S(=O)(=O)NCC(c2ccc(N(C)C)cc2)N2CCOCC2)c(C)c1 (configuration not stated) returned HEK293 tox 5% and GLP-1R inv ag 3%.
Screening O=C(NCCCN1CCCC1)c1ccc(CSCc2cccc(Cl)c2)o1 returned HEK293 tox -13%, GLP-1R inv ag inconclusive, a7 integrin act -54%, BRCA1 expr up -24% and GLP1R ag 6%.
For COc1ccc(C(=O)O/N=C(\N)c2ccc(OC)c(OC)c2)c(OC)c1 the results were HEK293 tox -26%, GLP-1R inv ag 97%, a7 integrin act -18%, BRCA1 expr up 46% and GLP1R ag 7%.
Screening CN1CCN(C(=O)CCCN2C(=O)/C(=C/c3ccc(Cl)cc3)SC2=S)CC1 returned HEK293 tox inconclusive, GLP-1R inv ag 10µM*, a7 integrin act -22%, BRCA1 expr up -58% and GLP1R ag -2%.
`CCN(C(=O)c1sc2nc3n(c(=O)c2c1C)CCCC3)c1ccccc1F` gave HEK293 tox -7% and GLP-1R inv ag -2%.
Screening O=C(N/N=C/c1ccccc1[N+](=O)[O-])c1cccs1 returned HEK293 tox 5%, GLP-1R inv ag 14%, a7 integrin act -5%, BRCA1 expr up inconclusive and GLP1R ag 11%.
`COCCNC(=S)N/N=C(\C)c1cccc([N+](=O)[O-])c1` gave HEK293 tox inconclusive, GLP-1R inv ag inconclusive, a7 integrin act -14%, BRCA1 expr up -5% and GLP1R ag 13%.
For CC(C)(C)SCCNC(=O)/C=C/c1ccc(F)cc1 the results were HEK293 tox -1%, GLP-1R inv ag -24%, a7 integrin act -32%, BRCA1 expr up inconclusive and GLP1R ag 14%.
`COc1ccc(CC(=O)N2CCc3ccccc32)cc1` gave HEK293 tox 17%, GLP-1R inv ag -9%, a7 integrin act 16%, BRCA1 expr up 8.9µM* and GLP1R ag 3%.
Screening CCOc1ccc(CNC(c2ccccc2)c2ccccc2)cc1 returned HEK293 tox 3%, GLP-1R inv ag 7.1µM*, a7 integrin act inconclusive, BRCA1 expr up -2% and GLP1R ag 10%.
`O=C(N/N=C/c1ccccc1F)NC12CC3CC(CC(C3)C1)C2` gave HEK293 tox -9%, GLP-1R inv ag inconclusive, a7 integrin act 8%, BRCA1 expr up 5µM* and GLP1R ag 0%.
`CCCn1c2ccccc2c2cnn(CC(=O)N(CCCOC)Cc3ccco3)c(=O)c21` gave HEK293 tox -19% and GLP-1R inv ag inconclusive.
`COc1ccc(OCc2cc(C(=O)N[C@H]3CCCCNC3=O)no2)c(Cl)c1` gave HEK293 tox 9%, GLP-1R inv ag -20%, a7 integrin act 3%, BRCA1 expr up 77% and GLP1R ag 21%.
Screening COc1ccc(/C(C)=N/NC(=S)NCCc2ccccc2)c(O)c1 returned HEK293 tox inconclusive, GLP-1R inv ag 2µM*, a7 integrin act -35%, BRCA1 expr up -38% and GLP1R ag 8%.
Screening O=C1c2ccccc2C(=O)N1c1nc(-c2ccc(F)cc2)cs1 returned BRCA1 expr up 17%.
COC(=O)c1sc(-c2cccs2)cc1N was read as HEK293 tox -3%, GLP-1R inv ag 35%, a7 integrin act 23%, BRCA1 expr up 13µM* and GLP1R ag 11%.
`COc1cc2c(-c3ccccc3Cl)nc3c(c(C)nn3-c3ccccc3)c2cc1OC` gave HEK293 tox -1% and GLP-1R inv ag inconclusive.
For COc1ccc(S(=O)(=O)c2c(SC)nn(Cc3ccccc3C)c2NC(C)=O)cc1 the results were HEK293 tox 5%, GLP-1R inv ag inconclusive and BRCA1 expr up 8%.
O=C(NC(=S)Nc1cccnc1Cl)c1ccc(F)cc1 was read as HEK293 tox inconclusive, GLP-1R inv ag 9%, a7 integrin act 9%, BRCA1 expr up 10µM* and GLP1R ag 9%.
O=S(=O)(NCC(c1ccco1)N1CCCCC1)c1ccccc1C(F)(F)F (configuration not stated) was read as HEK293 tox -2%, GLP-1R inv ag 10µM*, a7 integrin act -31%, BRCA1 expr up -18% and GLP1R ag -9%.
